Assay [1] deals with Staphylococcus aureus. The following applies: Concentration 32 ug.mL-1;; ASSAY_TEST Inhibition of Bacterial Growth; detection method Absorption (OD600); MEDIA CAMHB; plate type 384well; NBS; CORNING #3640; time 18 hr.
For assay [2], the system named is Escherichia coli. The note with it: Concentration 32 ug.mL-1;; ASSAY_TEST Inhibition of Bacterial Growth; detection method Absorption (OD600); MEDIA CAMHB; plate type 384well; NBS; CORNING #3640; time 18 hr.

SMILES strings stand for the structures. Results with a measured potency or affinity are listed apart.

Experimental findings from ChEMBL document CHEMBL4513146, “CO-ADD screening of Karazin Kharkiv National University (Ukraine) compounds” are described below.

As a reminder, the Inhibition is the drop in the measured response relative to a control, in per cent.

Consider `Cc1cccc(C)c1NC(=O)CSc1nnc2c3cc(-c4ccc(F)cc4)nn3ccn12`, for which the Inhibition is listed as -13.2% in assay [1] and -12.65% in assay [2].
For `CCC(C)NC(=O)Cn1nc2n(Cc3ccco3)c(=O)c3sccc3n2c1=O` (stereo not given) the same measures were 7.96% and 2.21%.
The matching figures for `Cc1ccc(-n2ccn3c(SCC#N)nnc3c2=O)cc1C`: 11.84% and -4.03%.
The matching figures for `COC(=O)c1ccc(NC(=O)Cn2nc3ccc(S(=O)(=O)C4CCCCC4)nn3c2=O)cc1`: 8.6% and -7.53%.
Turning to `O=C(Cn1nc2ccc(-c3ccc(Cl)cc3)nn2c1=O)N1CCN(c2ccccc2F)CC1`, the Inhibition was 9.33% in assay [1] and -0.1% in assay [2].
